Results filed as inconclusive are left out. The source made the active and inactive calls. Calls follow the shape of the dose curve; as a rule, active = well fitted inhibition curve with a large enough effect; inconclusive = small, poorly fitted or top-dose-only effect; inactive = no such curve, though single readings can be large or run the other way.
Assay: qHTS to identify inhibitors of the type 1 interferon - major histocompatibility complex class I in skeletal muscle: Secondary screen by immunofluorescence; also: nearly all actives have a fitted effect of over 70% in size;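 as to activity change, negative = inhibition: digitonin at 100 µM served as the cytotoxic control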
Settings: C25cl48 myoblasts, IFN-b induced HLA-ABC immunofluorescence, 24 h, Viability; series mostly up to 49.8 µM; activity change, negative = inhibition: at the top concentration
How it was run: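 Immortalized human myoblasts C25cl48 were stimulated with 4.0 ng/ml IFN-beta and exposed to an 11-point 1:3 compound titration, top 50 uM, for 24 h at 37 C. They were then fixed and immunostained for HLA-ABC, and quantified by laser scanning cytometry.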
% is scaled to controls: 0 for no effect and ±100 for the full control effect; potency is read from the fitted curve at half-maximal effect.

| SMILES | Potency | activity change, negative = inhibition |
| --- | --- | --- |
| C=CC(=O)N1CCc2ccc(-n3c(=O)ccc4cnc5ccc(-c6cnn(C)c6)cc5c43)cc21 | 16.2 µM (active) | – |
| CCC(=C/[C@H](C)C/C=C/C(C)=C/[C@@H](C)C(=O)[C@@H](C)[C@H](O)[C@@H](C)C/C(C)=C/C(=O)O)/C=C/[C@@H]1OC(=O)C=C[C@@H]1C | – | 3.28% (inactive) |
| CC(C)c1cnn2c(NCc3ccccc3)cc(N[C@@H](CO)[C@H](O)CO)nc12 | – | 9.25% (inactive) |
| O=C(CCCCCCC(=O)Nc1ccccc1)NO | – | 4.55% (inactive) |
| CC(C)c1nn(-c2c(Cl)cccc2Cl)c2nc(Cc3ccc(OCCO)cc3)[nH]c(=O)c12 | – | -3.83% (inactive) |
| CCCC(=O)O[C@]1(C(=O)CO)CC[C@H]2[C@@H]3CCC4=CC(=O)CC[C@]4(C)[C@H]3[C@@H](O)C[C@@]21C | – | 4.37% (inactive) |
| CN1CCN(C(=O)c2ccc3cc(CCNc4ncnc5ccc(C#N)cc45)ccc3c2)CC1 | – | 3.61% (inactive) |
| CC(C)(C)CC(=O)OCC(=O)[C@@]1(O)CC[C@H]2[C@@H]3CCC4=CC(=O)C=C[C@]4(C)[C@H]3[C@@H](O)C[C@@]21C | – | -16.5% (inactive) |
| CC[C@@]1(O)C(=O)OCc2c1cc1n(c2=O)Cc2cc3c(CN(C)C)c(O)ccc3nc2-1 | – | -1.12% (inactive) |
| CN1CCN(c2cccc(Nc3nc4c(-c5ccc(S(C)(=O)=O)cc5)cccn4n3)c2)CC1 | – | -24.5% (inactive) |
| Fc1cccc(-n2cnc3c(NCc4nc5c(F)c(F)ccc5[nH]4)nc(N4CCOCC4)nc32)c1 | – | -13.2% (inactive) |
| NC(=O)c1cnc2[nH]ccc2c1NC1C2CC3C[C@H]1CC(O)(C3)C2 (some centres not stated) | – | -0.722% (inactive) |
| CC(=O)OCC(=O)[C@@]1(O)CC[C@H]2[C@@H]3CCC4=CC(=O)C=C[C@]4(C)[C@H]3[C@@H](O)C[C@@]21C | – | 30% (inactive) |
| C[C@]12CCC(=O)C=C1CC[C@H]1[C@@H]3CC[C@](O)(C(=O)CO)[C@@]3(C)C[C@H](O)[C@@]12F | – | 7.29% (inactive) |
| Cc1[nH]c2ccccc2c1CCNCc1ccc(/C=C/C(=O)NO)cc1 | – | -8.01% (inactive) |
| Cc1nc(Nc2n[nH]c3c2CN(C(=O)N[C@H](CN(C)C)c2ccccc2)C3(C)C)c2sccc2n1 | – | -3.25% (inactive) |
| COc1cccc(-c2cc(F)ccc2[C@H]2Cc3nc(N)nc(C)c3C(=O)N2)n1 | – | -5.61% (inactive) |
| COc1cc(Nc2ncc(F)c(Nc3ccc4c(n3)NC(=O)C(C)(C)O4)n2)cc(OC)c1OC | – | -3.83% (inactive) |
| C/C=C1\NC(=O)[C@H]2CSSCCC=C[C@H](CC(=O)N[C@H](C(C)C)C(=O)N2)OC(=O)[C@H](C(C)C)NC1=O | 8.14 µM (active) | – |

| SMILES | Potency | activity change, negative = inhibition |
| --- | --- | --- |
| C1=C/COCc2cc(ccc2OCCN2CCCC2)Nc2nccc(n2)-c2cccc(c2)COC/1 | 11.5 µM (active) | – |
| CS[C@H]1SC[C@@H]2C(=O)N(C)[C@H](C(C)C)C(=O)OC[C@H](NC(=O)c3cnc4ccccc4n3)C(=O)N[C@H](C)C(=O)N(C)[C@H]1C(=O)N(C)[C@H](C(C)C)C(=O)OC[C@H](NC(=O)c1cnc3ccccc3n1)C(=O)N[C@H](C)C(=O)N2C | – | -4.37% (inactive) |
| CCCCC(=O)O[C@]1(C(=O)CO)[C@@H](C)C[C@H]2[C@@H]3CCC4=CC(=O)C=C[C@]4(C)[C@@]3(F)[C@@H](O)C[C@@]21C | – | -2.37% (inactive) |
| Cc1cnc(Nc2ccc(N3CCN(C)CC3)cc2)nc1Nc1cccc(S(=O)(=O)NC(C)(C)C)c1 | 20.5 µM (active) | – |
| COc1cc2c(cc1-c1c(C)noc1C)ncc1[nH]c(=O)n([C@H](C)c3ccccn3)c12 | – | 10.5% (inactive) |
| CCCCc1nc2cc(/C=C/C(=O)NO)ccc2n1CCN(CC)CC | – | -17.6% (inactive) |
| Cc1cc2c(cc1CC(=O)c1sccc1S(=O)(=O)Nc1onc(C)c1Cl)OCO2 | – | 2.91% (inactive) |
| CC(C)(C)c1ccc(S(=O)(=O)/C=C/C#N)cc1 | 3.24 µM (active) | – |
| CS(=O)(=O)N1CCC(NC(=O)c2[nH]ncc2NC(=O)c2c(Cl)cccc2Cl)CC1 | – | -1.09% (inactive) |
| CCc1c(-c2ccccc2C)nc2c(C#N)c[nH]n2c1=O | inactive | – |
| CC[C@@]1(O)C(=O)OCc2c1cc1n(c2=O)Cc2c-1nc1cc(F)c(C)c3c1c2[C@@H](N)CC3 | – | 21.5% (inactive) |
| O=C1CN2Cc3c(ccc(Cl)c3Cl)N=C2N1 | – | 0% (inactive) |
| C[C@@]12O[C@@H](C[C@]1(O)CO)n1c3ccccc3c3c4c(c5c6ccccc6n2c5c31)CNC4=O | – | -15.3% (inactive) |
| COC(=O)Nc1nc2ccc(C(=O)c3ccc(F)cc3)cc2[nH]1 | – | -16.8% (inactive) |
| CC(C)CC(=O)Nc1n[nH]c2c1CN(C(=O)C1CCN(C)CC1)C2(C)C | – | -4.69% (inactive) |
| OC1CCC(Oc2cccc3cnc(Nc4ccc5nc[nH]c5c4)nc23)CC1 (configuration not stated) | – | 6.19% (inactive) |
| Cc1cc(-n2c(=O)ccc3cnc4[nH]ccc4c32)ccc1F | – | -7.36% (inactive) |
| CCc1cnn2c(NCc3ccc[n+]([O-])c3)cc(N3CCCC[C@H]3CCO)nc12 | – | 1.64% (inactive) |

Reference: PubChem BioAssay AID1347414 (National Center for Advancing Translational Sciences (NCATS), 2020)
